Assay outcomes as filed in PubChem BioAssay.
Rows were chosen to be rich in hits. Some 2.3% of all compounds tested hit in one or more screens of this group.
Nrf2 ARE act: qHTS of Nrf2 Activators; 410,000 tested, 0.31% active; Potency, µM (series often up to 46.1 µM), for the others: top-dose activation, hits mostly activators; AREc32 ARE-luciferase reporter (MCF7-derived line), luminescence, 24 h; AID 624171, 2012; note: % of control where 0% means no effect; nearly all actives have a fitted effect of over 65% in size
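Nrf2 activation is followed as ARE-luciferase induction in the AREc32 line after one day of compound treatment; luminescence is read with Steady-Glo.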
Rango-impB inh: qHTS Assay for Inhibitors of Rango (Ran-regulated importin-beta cargo) - Importin beta complex formation | Potency, µM (titrated, usually from 92.2 µM), for the others: top-dose inhibition of complex formation | Importin subunit beta-1 (Homo sapiens), Q14974 | 340,000 tested, 0.031% active | Rango CFP/YFP FRET sensor + importin beta, 45 min; calls by dose curve;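 note: 0% = DMSO wells and 100% = buffer wells lacking importin beta; nearly all actives have a fitted effect of over 15% in size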
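Inhibition scored from the CFP 486 nm/YFP 530 nm FRET ratio 45 min after adding 0.125 microM importin beta to 50 nM Rango biosensor preincubated 5 min with compound (room temperature, PBS with DTT, Tween-20, BSA). No-importin wells as positive control.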
Nrf2 inh: Nrf2 qHTS screen for inhibitors | A549 ARE-Fluc reporter, luciferase luminescence, 18-24 h | Potency, µM (highest dose often 46 µM), without a hit: at the top dose activity change, negative = inhibition, hits mostly inhibitors | 360,000 tested, 2.1% active; note: % is set by controls: 0 for no effect and ±100 for the full control effect; nearly all actives have a fitted effect of over 60% in size
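Concentration-response testing used A549 ARE_Fluc cells at 5000 cells/well. Following an 18-24 h compound incubation, viability was read by fluorescence (Ex 405/Em 525) and luciferase output by luminescence.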
Rango dissoc inh: qHTS Assay for Inhibitors of RanGTP induced Rango (Ran-regulated importin-beta cargo) - Importin beta complex dissociation. Snurportin-1 (Homo sapiens) + GTP-binding nuclear protein Ran (Homo sapiens) + Importin …. Biochemical FRET Rango-importin beta, RanGTP-induced dissociation. Potency, µM (top dose mostly 46.1 µM), for the others: top-dose activity change, negative = inhibition. 340,000 tested, 0.071% active. AID 540253, 2011; calls by dose curve; note: % of control where 0% means no effect; nearly all actives have a fitted effect of over 45% in size
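Compounds preincubate 5 min with complex of recombinant Rango and importin beta in PBS with 1 mM DTT. Ran (0.6 uM) loaded with 2 mM GTP plus 0.2 uM RCC1 starts dissociation; FRET is recorded 45 min later.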
A549 tox-1: Nrf2 qHTS screen for inhibitors: counterscreen for cytotoxicity; A549 ARE-Fluc cells, CellTiter-Fluor viability, 18-24 h; Potency, µM (top dose mostly 46 µM), without a hit: at the top dose activity change, negative = cytotoxicity, hits mostly inhibitors; 390,000 tested, 0.16% active; note: % is set by controls: 0 for no effect and ±100 for the full control effect
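A549 ARE_Fluc cells in 5% FBS OPTI-MEM were exposed to compounds in concentration-response for 18-24 h at 37 deg C. Viability was read by CellTiter-Fluor fluorescence (Ex 405/Em 525) after 30 min, before the luciferase read.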
FLuc enzyme inh: Nrf2 qHTS screen for inhibitors: Purified Fluc Biochemical Counterscreen for Hit Validation; shares compounds with Nrf2 inh; purified firefly luciferase, luminescence inhibition; Potency, µM (highest dose often 57.5 µM), for inactives: at the highest dose activity change, negative = inhibition, actives largely listed as inhibitors; 1,400 tested, 4% active; AID 720522, 2013; note: % is set by controls: 0 for no effect and ±100 for the full control effect; nearly all actives have a fitted effect of over 65% in size
Target sequence (P08659 whole entry, looked up): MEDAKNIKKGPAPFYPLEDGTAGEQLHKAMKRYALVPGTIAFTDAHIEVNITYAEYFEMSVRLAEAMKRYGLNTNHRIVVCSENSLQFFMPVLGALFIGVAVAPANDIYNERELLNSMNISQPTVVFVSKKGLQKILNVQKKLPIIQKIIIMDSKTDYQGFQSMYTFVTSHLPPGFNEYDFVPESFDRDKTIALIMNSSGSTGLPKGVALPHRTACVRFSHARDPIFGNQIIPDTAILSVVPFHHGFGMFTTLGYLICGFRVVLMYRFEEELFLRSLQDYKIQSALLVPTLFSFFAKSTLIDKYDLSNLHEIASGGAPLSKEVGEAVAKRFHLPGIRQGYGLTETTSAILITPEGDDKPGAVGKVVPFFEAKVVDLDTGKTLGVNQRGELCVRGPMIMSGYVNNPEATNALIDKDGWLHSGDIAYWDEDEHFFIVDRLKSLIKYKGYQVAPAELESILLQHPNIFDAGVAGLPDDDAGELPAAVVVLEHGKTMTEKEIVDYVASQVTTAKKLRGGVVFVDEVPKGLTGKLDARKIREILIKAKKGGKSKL
A549 tox-2: Nrf2 qHTS screen for inhibitors: A549 ARE-Fluc Cytotoxicity Counterscreen for Hit Validation | A549 ARE-Fluc cells, cytotoxicity counterscreen | Potency, µM (doses to about 46.1 µM), for the others: at the top dose activity change, negative = cytotoxicity, usual class: inhibitors | 1,400 tested, 2% active | shares compounds with Nrf2 inh | AID 720523, 2013;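 note: cells exposed to compounds for 18 to 24 hours; % is set by controls: 0 for no effect and ±100 for the full control effect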
Nrf2 ARE inh: Nrf2 qHTS screen for inhibitors: Nrf2 A549 ARE-Fluc Confirmation Assay for Hit Validation; shares compounds with Nrf2 inh; A549 ARE-firefly luciferase reporter, luminescence; Potency, µM (top dose mostly 46.1 µM), inactives show at the highest dose activity change, negative = inhibition, most hits filed as inhibitors; 1,400 tested, 74% active; note: % is set by controls: 0 for no effect and ±100 for the full control effect; nearly all actives have a fitted effect of over 65% in size
* hit, by the source's call; ? = inconclusive; / = not tested or not shown. Unless noted, calls come from the whole dose curve; as a rule, active = well fitted curve in the direction sought with a large enough effect; inconclusive = small, poorly fitted or top-dose-only effect, or another doubt; inactive = no such curve, though single readings can be large; an effect the other way counts as inactive or inconclusive. Potency is the fitted concentration of half-maximal effect.

SMILES	Nrf2 ARE act	Rango-impB inh	Nrf2 inh	Rango dissoc inh	A549 tox-1	FLuc enzyme inh	A549 tox-2	Nrf2 ARE inh
Cc1cccc(C(=O)Nc2nc(-c3nnn(-c4cc(C)ccc4C)c3C)ns2)c1	0%	/	9.2µM*	/	-14%	-15%	-14%	7.3µM*
COc1cccc(-c2cc(C(=O)Nc3cc(OC)c(OC)c(OC)c3)on2)c1	0%	/	-7%	/	0%	/	/	/
O=C(Cc1ccccc1)Nc1sc2c(c1C(=O)Nc1cccc(Cl)c1)CCCC2	/	/	0%	/	4%	/	/	/
Cc1cccc(C)c1NC(=O)CSc1ncnc2[nH]ncc12	0%	1%	-11%	-1%	0%	/	/	/
Cc1ccc(C)c(S(=O)(=O)N2CCCC2CNC(=O)C(=O)NC2CC2)c1 (centres undefined)	0%	-2%	12%	13%	-1%	/	/	/
Cc1nc2c3ccccc3nc(NNC(=O)CCC(=O)N3CCN(c4cc(Cl)ccc4C)CC3)n2n1	1%	/	11%	/	13%	/	/	/
CCCCN(C)CCNC(=O)C1CCN(S(=O)(=O)c2cccc3nsnc23)CC1	0%	-4%	-14%	9%	-3%	/	/	/
C[n+]1c2n(c3ccccc31)N=C(c1ccccc1)CS2	8.9µM*	3%	3.7µM*	1%	?	0%	-9%	/
Cc1cc(=O)n2cc(-c3ccccc3)nc2[nH]1	0%	0%	6%	1%	7%	/	/	/
Nc1cc[n+](CC(=O)c2ccccc2)cc1	0%	-5%	8.2µM*	37%	-11%	3%	-13%	?
CC/C(=N/NC(=O)c1ccc2c(c1)OCO2)c1ccccc1O	0%	?	5.2µM*	?	-22%	11µM*	-9%	-16%
CCN(CC)C(=O)c1ccc2nc3ccccc3nc2c1	2%	-5%	1.5µM*	-2%	?	?	?	/
Nc1nc(-c2ccco2)nn1C(=O)c1ccc(Cl)cc1	-1%	1%	7.3µM*	2%	-7%	1%	0%	4.1µM*
O=C1c2cccc3cc([N+](=O)[O-])cc(c23)C(=O)N1CCN1CCCC1	-2%	?	1.8µM*	0%	?	-1%	?	?
COc1ccc(N2CCN(C(=O)CN3CCN(c4nc(-c5ccc(F)cc5)cs4)CC3)CC2)cc1	0%	-5%	7.3µM*	1%	?	-5%	-16%	12µM*
C[n+]1ccccc1/C=C/c1ccc([N+](=O)[O-])cc1	0%	-1%	3.7µM*	11%	?	1%	?	7.3µM*
FC(F)(F)c1cccc(N2CCN(c3ncnc4c3nc3n4CCCC3)CC2)c1	-3%	/	1.6µM*	/	0%	2%	-11%	2.1µM*
Oc1ccc(CCc2ccccc2F)c2cccnc12	/	/	?	/	-1%	/	/	/
Cc1cc(C(=O)Nc2nnc(C(F)(F)F)s2)no1	0%	-6%	4%	-9%	-5%	/	/	/
